The source of these data is PubChem BioAssay.

In test [1] the target is Albumin (Bos taurus) (UniProt P02769). Nature of the test: bovine serum albumin binders on microarray, profiling panel, artefact control for SMM control protein annotation, biochemical, small-molecule microarray, Alexa647 label, 635/667 nm fluorescence (AID 1118).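 Note: score merges 667 nm emission intensity and signal-to-noise per printed compound spot.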 The note with it: BSA-A647 binding, fluorescence 635 nm, higher = more signal.
Chain of Albumin (Bos taurus) (P02769 whole entry, looked up): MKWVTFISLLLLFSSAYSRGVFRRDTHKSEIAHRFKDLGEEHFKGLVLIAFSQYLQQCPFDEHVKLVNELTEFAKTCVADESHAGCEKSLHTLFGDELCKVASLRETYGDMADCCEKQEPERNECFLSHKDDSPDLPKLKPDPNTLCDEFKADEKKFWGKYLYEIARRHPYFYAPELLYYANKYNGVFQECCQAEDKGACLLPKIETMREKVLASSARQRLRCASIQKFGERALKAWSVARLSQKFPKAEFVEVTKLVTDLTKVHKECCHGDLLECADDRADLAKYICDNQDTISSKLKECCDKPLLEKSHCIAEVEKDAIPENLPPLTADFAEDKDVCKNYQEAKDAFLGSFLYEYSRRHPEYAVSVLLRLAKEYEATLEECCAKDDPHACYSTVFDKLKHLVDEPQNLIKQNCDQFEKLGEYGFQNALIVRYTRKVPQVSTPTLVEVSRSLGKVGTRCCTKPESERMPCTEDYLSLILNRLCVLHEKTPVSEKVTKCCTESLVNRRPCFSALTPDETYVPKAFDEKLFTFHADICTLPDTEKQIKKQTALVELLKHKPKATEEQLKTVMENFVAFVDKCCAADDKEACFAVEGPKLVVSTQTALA
Test [2] in a line: small-molecule microarray binders of probe aXIP, primary screen, biochemical, NeuroSMM set, 635/667 nm fluorescence (AID 1119).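 Note: probe is the protein aXip251-270 applied at 1 µg/mL to compound-printed slides; binding of probe to printed compounds measured as 667 nm fluorescence plus signal to noise.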 The note with it: higher = more signal, called active from +8 up or from −8 down.
Test [3] in a line: small-molecule binders of probe aNOTCH3, primary screen, biochemical, small-molecule microarray, 635/667 nm fluorescence (AID 1120).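 Note: probe is a biotin-tagged antibody raised against NOTCH3 rather than NOTCH3 protein; score merges spot fluorescence near 667 nm with spot signal to noise.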 The note with it: higher = more signal.
A short description of test [4]: small-molecule binders of probe aNOTCH2, primary screen, biochemical, small-molecule microarray, 635/667 nm fluorescence (AID 1121).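 Note: score merges feature fluorescence read at 667 nm with its signal to noise.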 To be noted: higher = more signal.
In test [5] the target is Carbonic anhydrase 2 (Homo sapiens) (UniProt P00918). Nature of the test: CAII small-molecule binders, profiling panel, biochemical, small-molecule microarray, Alexa647-labelled CAII (AID 1122). To be noted: CAII-A647 binding fluorescence, higher = more signal.
Test [6] in a line: COS7 lysate on small-molecule microarray, probe aHis, 635 nm (AID 1123).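 Note: z-score combines 667nm fluorescence intensity with signal-to-noise per printed compound spot.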 The note with it: COS7 cell lysate, fluorescence, higher = more signal.
Test [7] can be described thus: compound binding in COS7 lysate, probe aLAP1, primary screen, cell lysate, small-molecule microarray (AID 1124).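 Note: lysate comes from COS7 cells expressing LAP1 and is applied at 0.3 µg/mL; score merges spot fluorescence near 667 nm with signal-to-noise over triplicate slides.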 The note with it: probe aLAP1, fluorescence, higher = more signal.
Test [8] has as its system Sam68 (KHDRBS1). As to the kind of experiment: Sam68 small-molecule binders, primary screen, biochemical, small-molecule microarray, 635 nm fluorescence (AID 1125).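 Note: score merges 667 nm channel intensity with signal to noise over triplicate slides.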 The note with it: small-molecule microarray binding, higher = more signal.
The test system of test [9] is Chordin-like protein 2 (CHRDL2). Nature of the test: CHRDL2 small-molecule binders, primary screen, biochemical, small-molecule microarray, 635 nm fluorescence (AID 1126).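 Note: printed compound slides probed with Chrdl2 protein at 4 µg/mL for 1 h at 4 C; score merges 667 nm emission intensity with signal to noise over three replicate slides.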 To be noted: small-molecule microarray binding, fluorescence 635 nm; higher = more signal.
The target in test [10] is Concanavalin-A (Canavalia ensiformis) (UniProt P02866). As to the kind of experiment: ConA small-molecule binders, primary screen, artefact control for SMM control protein annotation, biochemical, small-molecule microarray, Alexa647 label, 635 nm (AID 1127).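 Note: z combines 667 nm emission intensity with signal-to-noise across three replicate slides.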 To be noted: ConA-A647 binding fluorescence, higher = more signal.
Chain of Concanavalin-A (Canavalia ensiformis) (P02866 whole entry, looked up): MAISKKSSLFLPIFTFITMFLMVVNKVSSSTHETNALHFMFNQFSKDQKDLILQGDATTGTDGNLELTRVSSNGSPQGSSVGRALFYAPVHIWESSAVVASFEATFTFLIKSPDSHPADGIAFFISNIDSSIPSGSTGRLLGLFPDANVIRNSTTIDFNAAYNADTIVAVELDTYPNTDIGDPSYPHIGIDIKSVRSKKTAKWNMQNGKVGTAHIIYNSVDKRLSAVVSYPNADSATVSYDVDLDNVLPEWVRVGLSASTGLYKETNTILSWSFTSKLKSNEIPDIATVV

Activity calls are given as the source filed them.

On to `CN(C)CCCNC(=O)[C@@H]1c2ccccc2C(=O)N(Cc2ccc(OC(F)(F)F)cc2)[C@H]1c1ccc(CO)cc1`, for which the composite z-score in [1] was -0.298; in [3], 0.0469; in [4], -0.115; in test [5], 0.398; in test [6], 1.4; in [7], 0.602. The composite z-score came out at 1.26 in test [8], 0.151 in [9] and 0.675 in test [10]. Besides, the composite Z-score in test [2] was 0.729 (inactive).
On to `CN1C(=O)C2C=CC(C(O)Cc3ccccc3)N(N(c3ccccc3)c3ccccc3)C2C1=O` (stereo not given), for which the composite z-score is 0.829 in [1]; 0.116 in [3]; -0.0086 in test [4]; 0.613 in [5]; 1.02 in [6]; 0.521 in test [7]. Besides, the composite z-score was 0.805 in test [8], -0.897 in test [9] and 0.325 in [10]. Moreover, in test [2], the composite Z-score was 0.895 (inactive).
In the case of `C=CCOC(=O)[C@@H]1[C@H]2C(=O)O[C@H](c3ccccc3)[C@H](c3ccccc3)N2[C@H](c2ccc(OCCOC(=O)[C@H]3C[C@H]4C(=O)N[C@@H](CCCC[N+](C)(C)C)C(=O)N4[C@H]3c3ccc(O)cc3)cc2)[C@@]12C(=O)Nc1ccc(I)cc12`, the composite z-score was -0.914 in [1]; 0.147 in test [3]; -0.0843 in [4]; 0.534 in test [5]; 2.74 in test [6]; 0.577 in [7]. The composite z-score in [8] worked out at 1.3; in test [9] it was 1.16; in test [10], 1.19. For the same compound, in [2], the composite Z-score is 4.1 (inactive).
Consider `CC1CC/C=C\[C@H]2OC34C=CCN(C(C)C)C(=O)[C@H]3N(CCCCCO)C(=O)[C@@H]4C2C(=O)O1` (stereo not given in full), for which the composite z-score in test [1] is -1.51; in test [3], -0.289; in test [4], -0.153; in [5], 0.939; in test [6], -0.384; in [7] it was 0.839. The figures for the composite z-score in test [8], in test [9] and in test [10] were -0.925, -1.69 and -0.486, respectively. Further, the composite Z-score in [2] is -0.362 (inactive).
Consider `CC(C)(C)N1CC=CC23O[C@@H]4C=CCOC(=O)[C@@H]4[C@H]2C(=O)N(CCCO)[C@@H]3C1=O` (stereo not given in full), for which the composite z-score in test [1] is -1.37; in [3] it was -0.478; in test [4] it was -0.179; in test [5] it was 0.917; in [6], 0.216; in [7], -0.343. Further, the composite z-score was -1.01 in [8], -1.64 in test [9] and -1.62 in [10]. Also, the composite Z-score in test [2] is 0.701 (inactive).
For `COC(=O)[C@@]1(Cc2ccc(OC)cc2)[C@H]2c3cc(C(=O)N(C)C)n(CCc4c[nH]c5ccc(O)cc45)c3C[C@H]2CN1C(=O)c1ccccc1`, the composite z-score was 0.932 in test [1]; 0.403 in test [3]; 0.357 in test [4]; 0.745 in test [5]; 2.88 in [6]; 1.27 in test [7]. The figures for the composite z-score in test [8], in test [9] and in [10] were 1.34, 0.121 and 1.17, respectively. The composite Z-score in test [2] was 0.258 (inactive).
Regarding `O=C(CCCCCCC(=O)Nc1ccccc1)N/N=C/c1ccccc1`, the composite z-score in test [1] is -0.4; in test [3] it was -0.154; in [4], -0.144; in test [5] it was -0.251; in test [6], -0.591; in [7] it was 0.212. The composite z-score is -0.731 in [8], 0.358 in test [9] and -0.434 in test [10]. The composite Z-score in [2] was 0.0068 (inactive).
